Data taken from PubChem BioAssay AID488969 (Vanderbilt High Throughput Screening Facility, 2010).
The full ranking holds about 110,000 compounds; the median of “z-score” is about -0.1, and the highest 2% start at about 2. Shown is part of a subset that was picked to be rich in the highest values. Active and inactive are the calls of the source.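 How the source made its calls: active means z-score in the third read window above 3 or below -3; inactive means the rest.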

target: Metabotropic glutamate receptor 8 (Rattus norvegicus) (UniProt P70579); assay: mGluR8 Gi/Go-coupled signaling modulation – cell-based, rat, thallium flux, HTS, primary screen (AID 488969); conditions: HEK293 rat mGluR8, GIRK (G protein-gated inwardly rectifying potassium channel) thallium flux, FluoZin2; at 10 µM; stronger effect = higher value; submaximal glutamate (EC20) added with thallium
Sequence (P70579 whole entry, looked up): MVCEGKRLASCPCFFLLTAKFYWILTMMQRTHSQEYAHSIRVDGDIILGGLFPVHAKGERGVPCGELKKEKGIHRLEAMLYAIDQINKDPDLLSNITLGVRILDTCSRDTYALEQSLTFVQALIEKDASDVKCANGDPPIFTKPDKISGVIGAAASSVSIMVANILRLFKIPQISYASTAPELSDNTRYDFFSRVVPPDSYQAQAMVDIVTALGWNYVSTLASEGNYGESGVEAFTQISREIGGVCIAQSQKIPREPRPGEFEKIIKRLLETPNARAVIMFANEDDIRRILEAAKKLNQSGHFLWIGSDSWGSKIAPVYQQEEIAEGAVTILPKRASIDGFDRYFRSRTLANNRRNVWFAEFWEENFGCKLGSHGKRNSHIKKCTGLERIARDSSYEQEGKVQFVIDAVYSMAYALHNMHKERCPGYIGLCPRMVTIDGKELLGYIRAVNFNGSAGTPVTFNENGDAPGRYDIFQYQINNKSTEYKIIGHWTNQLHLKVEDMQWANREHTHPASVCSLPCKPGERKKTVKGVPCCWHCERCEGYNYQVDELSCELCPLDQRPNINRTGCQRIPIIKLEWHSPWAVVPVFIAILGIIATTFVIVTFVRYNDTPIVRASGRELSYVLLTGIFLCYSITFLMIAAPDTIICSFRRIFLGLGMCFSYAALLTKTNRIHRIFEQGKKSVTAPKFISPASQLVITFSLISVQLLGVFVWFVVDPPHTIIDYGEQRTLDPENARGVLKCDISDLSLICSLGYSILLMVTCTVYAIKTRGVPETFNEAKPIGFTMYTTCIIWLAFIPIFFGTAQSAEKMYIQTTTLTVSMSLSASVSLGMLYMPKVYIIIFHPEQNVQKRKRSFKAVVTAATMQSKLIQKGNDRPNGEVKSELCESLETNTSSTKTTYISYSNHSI

| Structure (SMILES) | z-score |
| --- | --- |
| COC(=O)c1cc(OC)c(OC)cc1NC(=O)Nc1ccccc1OC | -0.56 |
| COc1ccc(NC(=O)COC(=O)CC23CC4CC(CC(C4)C2)C3)c([N+](=O)[O-])c1 | 2.75 |
| Cc1nn(-c2ccccc2)c(N2CCCC2)c1/C=N/NC(=S)Nc1ccccc1C(F)(F)F | 0.583 |
| CC(C)=CCC/C(C)=C/C=N/NC(=O)c1ccc([N+](=O)[O-])cc1 | 1.52 |
| Cn1c(SCc2cc(=O)[nH]c3ccccc23)nnc1-c1ccco1 | -0.244 |
| Cc1ccc(-n2[nH]c(C)c(C=Nc3ccc(S(=O)(=O)Nc4nc(C)cc(C)n4)cc3)c2=O)c(C)c1 | -0.0925 |
| CCc1nnc(NS(=O)(=O)c2ccc(N=Cc3c(C)[nH]n(-c4ccc(Cl)cc4)c3=O)cc2)s1 | -0.276 |
| Clc1ccccc1-c1ccc(/C=N/n2cnnc2)o1 | 0.334 |
| CCc1cc(-c2n[nH]c(=S)n2CC(C)C)cs1 | 1.12 |
| COc1ccc(NS(=O)(=O)c2ccc(N3CCCC3)c(NC(=S)Nc3cccc(C)c3C)c2)cc1 | 0.291 |
| CCOc1ccccc1N1CCN(C(=O)C(F)(F)F)CC1 | -0.337 |
| CCOC(=O)NC1(NCC(C)C)Oc2ccccc2O1 | -0.313 |
| Cc1cccc(NC(=S)c2nc3ccccc3s2)c1 | 0.84 |
| O=C(c1cccc(-n2cnnn2)c1)N1CC=C(c2ccccc2)CC1 | 0.39 |
| C(=N\c1nccs1)/c1c[nH]c2ccccc12 | -0.861 |
| COc1ccc(C/C(C)=N/NC(=S)Nc2ccccc2)cc1 | 5.19 (active) |
| CCOC(=O)c1cc(NC(=O)N(C(C)C)C(C)C)c(C)nc1C | 0.0304 |
| Cc1c2cccn2cc[n+]1C | -0.16 |
| COC(=O)[C@H](C)NC(=O)Nc1cccc(C)c1 | -0.0554 |
| CN(CC(O)COc1ccc(OCC(O)CN(C)C2CCCCC2)cc1)C1CCCCC1 (centres undefined) | 1.64 |
| Cc1ccc(C)c(-c2cc(C(=O)NCc3cccs3)c3ccccc3n2)c1 | -0.0338 |
| CSc1ccc(Cc2ccc(Cl)cc2Cl)nn1 | -0.154 |

| Structure (SMILES) | z-score |
| --- | --- |
| Cc1sc2nc(SCC(=O)NCc3ccco3)n(Cc3ccccc3)c(=O)c2c1C | -0.304 |
| Cc1ccc(C(=O)NCCNc2ccc(Cl)cc2[N+](=O)[O-])o1 | -0.083 |
| COc1cccc(-c2nc(=S)c3c(n2Cc2ccco2)CCCC3)c1 | 0.708 |
| CCOc1ccc(N2C(=O)/C(=C/c3cc(OC)c(OC)c(OC)c3)N(CC(=O)OC)C2=S)cc1 | 14.1 (active) |
| COc1cc(OC)cc(-c2nnc(Nc3nc4c(F)cccc4s3)o2)c1 | 9.94 (active) |
| COC(=O)/C=C/C(=O)N1CCN(c2ccccc2)CC1 | -0.0929 |
| CCCn1nnc(NC(=O)c2ccc(F)cc2)n1 | -0.08 |
| COCCNC(=O)C(=O)N/N=C/c1ccccc1C(F)(F)F | -0.508 |
| COc1ccc(-c2cc(-c3ccccc3)c(C#N)c(SCC(=O)Nc3ncc(C)s3)n2)cc1 | -0.161 |
| Cc1nc2ccccn2c1C(=O)NN=C1C2CC3CC(C2)CC1C3 | -0.259 |
| CCCCCCCC1CC(CSc2ncn[nH]2)OC1=O (centres undefined) | 5.73 (active) |
| O=C(CN1CCC(n2nnc3cc(F)ccc32)CC1)N1CCc2ccccc2C1 | -0.899 |
| Cc1ccc(S(=O)(=O)NC(=NCC(=O)O)c2ccc(F)cc2)cc1 | 0.317 |
| COc1ccc(N2CCc3c(C)nc4c(OC)cc(OC)cc4c32)c(OC)c1 | 0.775 |
| COc1ccc(S(=O)(=O)n2nc(-c3ccc(Cl)cc3)cc2N)cc1OC | -0.0966 |
| Cc1cc(N2CCCCC2)nc(NCc2ccccc2)n1 | 0.794 |
| O=C1C(Cl)=C(N2CCOCC2)C(=O)N1c1cccc(Cl)c1 | 13.9 (active) |
| CCOC(=O)Cc1csc(NC(=O)c2ccc(OC)c(OC)c2)n1 | 0.0105 |
| CCCc1nc2sc3c(=O)n(N)cnc3c2c2c1CCCC2 | -0.191 |
| O=C(NNS(=O)(=O)c1ccccc1F)c1cccc(S(=O)(=O)N2CCOCC2)c1 | 10.4 (active) |
| O=C(NCc1ccccc1)c1ccc2c(=O)n(CCCN3CCCC3=O)c(=S)[nH]c2c1 | 4.92 (active) |
| CCC(=O)Nc1ccc(C(=O)CSc2nnc(CNc3ccc(Cl)cc3)o2)cc1OC | -0.38 |

| Structure (SMILES) | z-score |
| --- | --- |
| CC(Sc1nnc(-c2ccc(Cl)cc2Cl)n1Cc1ccccc1)C(=O)Nc1nccs1 (centres undefined) | -1.54 |
| O=C(NCc1cccs1)c1cc(-c2cccc(Cl)c2)on1 | -1.01 |
| CC(C)Cn1cc(C(=O)NC2CCN(Cc3ccccc3)CC2)c2c3ccccc3n(C)c2c1=O | -0.13 |
| CCCCOc1ccc(NC(=O)C2CC=CCC2C(=O)O)cc1 (centres undefined) | -0.0643 |
| CC(C)n1c(=S)[nH]c2ccccc2c1=O | 9.16 (active) |
| O=C(C[n+]1cc(-c2ccc(Cl)c(Cl)c2)n2c1CCC2)OCc1ccccc1 | 0.0701 |
| N#C/C(=C/c1cn(-c2ccccc2)nc1-c1cccc(S(=O)(=O)N2CCOCC2)c1)C(=O)NCc1ccco1 | -0.112 |
| CCc1ccc2c(c1)/C(=C/C(=O)c1cccs1)C(=O)N2 | -0.314 |
| CCc1nnc2sc(-c3cc(-c4ccccc4)nc4ccccc34)nn12 | -0.507 |
| CCCCn1c(N)c(C(=S)NC(=O)CC(C)C)c(=O)n(C)c1=O | 3.59 (active) |
| O=C(Nc1ccc(Cl)c(Cl)c1)Nc1cc(S(=O)(=O)N2CCOCC2)ccc1N1CCCC1 | 0.00467 |
| O=C(NCc1cccs1)c1cccnc1Cl | -0.317 |
| Cc1ccc(CCNC(=O)C2CCCN(S(=O)(=O)c3c(C)noc3/C=C/N(C)C)C2)cc1 (centres undefined) | -0.519 |
| Cc1ccc(-c2nnc(-c3ccccc3)o2)cc1 | -0.254 |
| CCOC(=O)Cc1csc(NC(=O)Nc2ccccc2)n1 | 3.05 (active) |
| O=C(NO)c1ccc(OC(F)F)cc1 | 0.319 |
| CN(C)c1nc(-c2ccccc2)nnc1C(F)(F)F | -0.148 |
| CCOC(=O)c1ccccc1NC1c2ccccc2C(=O)N1C1CCN(C(=O)OCC)CC1 (centres undefined) | -0.69 |
| COC(=O)c1ccc(NC(=O)CCn2c(=O)oc3ccccc32)cc1 | 2.57 |
| COc1ccccc1C(OC(=O)c1cccs1)C(=O)NCC1CCCO1 (centres undefined) | -0.383 |
| COn1c(=O)c(=O)n(O)c2ccccc21 | -0.141 |
| CC(=O)Nc1ccc(SCC(=O)c2cc(C)n(CC(F)(F)F)c2C)cc1 | 0.0826 |

| Structure (SMILES) | z-score |
| --- | --- |
| Cc1cccc(OCCNc2cc(N3CCN(CCO)CC3)ccc2[N+](=O)[O-])c1 | -0.0985 |
| COCCOC(=O)C1=C(C)NC2=C(C(=O)CC(C)(C)C2)C1c1ccc2c(c1)OCO2 (centres undefined) | -0.115 |
| Cc1[nH]n(-c2ccccc2)c(=O)c1N=Nc1cccc(S(=O)(=O)N2CCOCC2)c1 | 0.327 |
| C=CCc1cccc(/C=N/NC(=O)CCCNc2ccc(C)cc2)c1O | -0.144 |
| Cc1c(Cl)cccc1NC(=S)NCc1cccn1C | 0.262 |
| CCC(=O)Nc1c(C(=O)N2CCCCCC2)cnn1-c1ccc(C)c(C)c1 | 2.47 |
| CC1CCN(C(=S)NC(=O)c2ccccc2)CC1 | 4.42 (active) |
| CC(=O)Nc1ccc(SCC(=O)c2cc(C)n(-c3ccccc3F)c2C)cc1 | 4.45 (active) |
| CCN(CC)CCn1c(=S)[nH]c2ccc(Cl)cc2c1=O | 1.01 |
| Cc1cc(C)c2oc(-c3cccc(NC(=O)c4ccc(F)cc4)c3)nc2c1 | -0.0725 |
| O=C(C[n+]1cc(-c2ccccc2)n2c1CCC2)OCc1ccccc1 | 5.17 (active) |
| CCOC(=O)c1ccc(NC(=O)COC(=O)Cc2csc(-c3ccccc3)n2)cc1 | -0.252 |
| N=C1/C(=C/c2cccs2)C(=O)N=C2SN=C(SCc3ccccc3)N12 | 9.53 (active) |
| O=C(/C=C(\O)c1ccc(Cl)cc1)C(=O)NNC(=O)C(O)(c1ccccc1)c1ccccc1 | -0.125 |
| COc1cc(-c2cc3nc(C)c(C)c(=O)n3[nH]2)cc(OC)c1OC | 2.19 |
| Cc1ccc(CNC(=O)C2C3C=CC4(CN(Cc5cccnc5)C(=O)C24)O3)cc1 (centres undefined) | -0.0986 |
| COCc1nnc(NC(=O)c2ccc(S(=O)(=O)N3CCCCCC3)cc2)o1 | -0.164 |
| CC(C)(C)c1ccc(-c2n[nH]c(=S)n2C2CCCC2)cc1 | 4.4 (active) |
| Cc1ccc(C(=O)Nc2cnc3ccccn3c2=O)cc1 | 4.27 (active) |
| CCOC(=O)N1CCC(n2c(=S)[nH]c3ccccc3c2=O)CC1 | 0.582 |
| O=C(CSCC(=O)N1CCN(c2ccccc2)CC1)Nc1nc(-c2ccc(Cl)s2)cs1 | 0.16 |
| S=C(Nc1cccc2ccccc12)N1CCN(c2ncccn2)CC1 | -0.1 |

| Structure (SMILES) | z-score |
| --- | --- |
| COC(=O)C1=C(C)NC2=C(C(=O)CC(C)(C)C2)C1c1ccsc1 (centres undefined) | 0.803 |
| Cn1c(=O)cc(SCC(=O)NCC2CCCO2)c2ccc(Cl)cc21 (centres undefined) | 0.0952 |
| CCCS(=O)(=O)N1CCCC(C(=O)NCCCN(C)c2ccccc2)C1 (centres undefined) | 0.0444 |
| Clc1ccc(OCc2cc(-c3ccccc3)no2)cc1Cl | -0.0469 |
| O=S(=O)(c1ccc(S(=O)(=O)N2CCCC2)cc1)N1CCCCCC1 | 0.224 |
| O=C(CC(=O)c1cc(Cl)ccc1O)c1ccccc1 | 3.32 (active) |
| N/C(=N\OC(=O)CSc1ccccc1)c1cccc([N+](=O)[O-])c1 | -0.477 |
| COc1ccc(Nc2ncnc3ccccc23)c(OC)c1 | -0.192 |
| O=C(Nc1cccc(Cl)c1)N(Cc1nc2ccccc2c(=O)[nH]1)C1CCCC1 | -0.529 |
| Cc1ccccc1Cn1c(=N)n(CC(O)c2ccco2)c2ccccc21 (centres undefined) | 3.34 (active) |
| O=C(NCc1nc2ccccc2[nH]1)c1cccc(S(=O)(=O)N2CCOCC2)c1 | 0.567 |
| COCc1c(C(=O)N2CCN(c3ccc(C(F)(F)F)cn3)CC2)oc2ccccc12 | -0.0186 |
| COc1ccc(-c2nc3c(c(=O)c4ccccc4n3C)c(=O)n2Cc2ccccc2)cc1 | -0.433 |
| COc1ccc(S(=O)(=O)N(CC(=O)N2CCN(C)CC2)c2ccc(C)cc2)cc1OC | 0.277 |
| COCCNC(=O)c1ccc(-n2c(SCc3cc(F)ccc3F)nc3ccccc3c2=O)cc1 | -0.0902 |
| N#CC1=C(N)Oc2cc(O)c(C=Nc3ccccc3)cc2C1c1ccccc1 (centres undefined) | -0.423 |
| CN(C)CCNC(=O)c1cc2c(s1)-c1ccccc1OC2 | 3.28 (active) |
| O=C(COc1cccc(Cl)c1)NNC(=S)Nc1ccccc1 | 0.593 |
| CCOC(=O)c1c(NC(=S)Nc2ccc(OC)cc2)sc2c1CCC2 | 0.905 |
| COC(=O)c1sccc1NC(=O)Cc1ccc(Br)cc1 | -0.0914 |
| CCc1ccc(C(=O)NC(=S)Nc2ccc3c(c2)OCCO3)cc1 | 0.946 |
